Reference: PubChem BioAssay (Tox21)
Records with an inconclusive call do not appear. Active and inactive are the calls of the source. Unless noted, the call rests on the fitted dose curve; in most records, active means well fitted curve in the direction sought with a large enough effect in the repeat runs; inconclusive means weak or mixed curves; inactive means no such curve, though single readings can be large; an effect the other way counts as inactive or inconclusive.

Key:
[1] = qHTS assay to identify small molecule antagonists of the estrogen related receptor (ERR) signaling pathway from Tox21 library - cell viability counter screen (AID 1224834); further: nearly all actives have a fitted effect of over 30% in size
Outline: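 In this quantitative HTS format, ERR cells receive compounds in DMSO and are incubated for 17.5 h at 37 C. Live-cell protease activity is then detected with CellTiter-Fluor.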

[2] = biological target: Luciferin 4-monooxygenase (Photinus pyralis) (UniProt P08659); assay: qHTS assay to identify small molecule inhibitors of firefly luciferase (AID 1224835); further: nearly all actives have a fitted effect of over 25% in size; further: potency means the concentration at half of the fitted maximal effect
Chain of Luciferin 4-monooxygenase (Photinus pyralis) (P08659 whole entry, looked up): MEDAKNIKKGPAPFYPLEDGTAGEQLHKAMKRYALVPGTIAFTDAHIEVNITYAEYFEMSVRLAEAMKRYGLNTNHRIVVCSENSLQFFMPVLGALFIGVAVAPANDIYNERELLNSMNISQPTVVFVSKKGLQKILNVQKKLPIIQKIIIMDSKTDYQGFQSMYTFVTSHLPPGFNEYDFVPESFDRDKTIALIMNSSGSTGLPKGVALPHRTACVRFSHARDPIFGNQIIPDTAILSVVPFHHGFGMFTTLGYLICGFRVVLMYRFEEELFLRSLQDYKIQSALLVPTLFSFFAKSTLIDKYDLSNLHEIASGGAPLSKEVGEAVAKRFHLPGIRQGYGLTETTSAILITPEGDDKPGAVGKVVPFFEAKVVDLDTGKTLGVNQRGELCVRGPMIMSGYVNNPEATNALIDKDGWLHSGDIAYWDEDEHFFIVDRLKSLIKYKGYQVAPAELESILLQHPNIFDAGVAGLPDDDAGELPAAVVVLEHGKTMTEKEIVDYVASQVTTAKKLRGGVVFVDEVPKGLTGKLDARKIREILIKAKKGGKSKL
Outline: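 Inhibition of purified Photinus luciferase is measured by luminescence. Substrate levels (D-luciferin, ATP) sit at their KM values. Each compound is tested in a concentration series.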

[3] = qHTS assay to identify small molecule agonists of the constitutive androstane receptor (CAR) signaling pathway - cell viability counter screen (AID 1224836); further: nearly all actives have a fitted effect of over 45% in size
Outline: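 Fluorescence from CellTiter-Fluor indicates live cells after 23 h exposure. The human hepatoma line expresses hCAR and a CYP2B6-2.2kb reporter. Incubation medium contains 0.75 uM PK11195 (final).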

[4] = qHTS assay to identify small molecule antagonists of the constitutive androstane receptor (CAR) signaling pathway - cell viability counter screen (AID 1224837); further: nearly all actives have a fitted effect of over 45% in size
Outline: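 In quantitative HTS format, compounds at 15 concentrations were applied to HepG2 cells double-transfected with hCAR and CYP2B6-2.2kb under 50 nM CITCO stimulation; live-cell protease activity was read after 23 hr via CellTiter-Fluor.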

[5] = biological target: Nuclear receptor subfamily 1 group I member 3 (Homo sapiens) (UniProt Q14994); assay: qHTS assay to identify small molecule antagonists of the constitutive androstane receptor (CAR) signaling pathway (AID 1224838); further: nearly all actives have a fitted effect of over 40% in size
Chain of Nuclear receptor subfamily 1 group I member 3 (Homo sapiens) (Q14994 whole entry, looked up): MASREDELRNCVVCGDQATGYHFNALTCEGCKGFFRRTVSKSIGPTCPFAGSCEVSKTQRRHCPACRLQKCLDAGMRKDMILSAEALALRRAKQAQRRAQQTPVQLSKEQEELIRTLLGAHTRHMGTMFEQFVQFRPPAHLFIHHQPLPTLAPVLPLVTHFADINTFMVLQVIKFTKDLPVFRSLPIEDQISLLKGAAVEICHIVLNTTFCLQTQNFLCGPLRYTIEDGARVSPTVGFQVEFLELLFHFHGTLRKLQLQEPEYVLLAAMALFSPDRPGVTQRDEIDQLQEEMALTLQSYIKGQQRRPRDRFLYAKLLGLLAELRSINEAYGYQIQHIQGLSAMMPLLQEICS
Outline: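 CITCO-stimulated (50 nM final) HepG2 cells stably transfected with hCAR and CYP2B6-2.2kb luciferase were exposed to compounds at 15 concentrations for 24 h at 37 C/5% CO2. A luciferase reagent was added and luminescence recorded after 30 min.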

[6] = biological target: Nuclear receptor subfamily 1 group I member 3 (Homo sapiens) (UniProt Q14994); assay: qHTS assay to identify small molecule agonists of the constitutive androstane receptor (CAR) signaling pathway (AID 1224839); further: nearly all actives have a fitted effect of over 15% in size; further: potency means the concentration at half of the fitted maximal effect;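 on activation: HepG2 cells stably carrying human CAR and a CYP2B6 luciferase reporter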
Outline: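 Stable hCAR/CYP2B6-2.2kb HepG2 line in DMEM with 10% FBS; compounds (15 concentrations) and 0.75 uM PK11195 final, 24 h at 37 C/5% CO2, then ONE-Glo luminescence after 30 min.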

[7] = qHTS assay to identify small molecule antagonists of the estrogen related receptor signaling pathway with the pleiotropic PPARgamma coactivator (PGC) from Tox21 10K library - cell viability counter screen (AID 1224840; active means well fitted cell-killing curve with a large enough effect in the repeat runs, not every such curve was filed as active; further: nearly all actives have a fitted effect of over 40% in size)
Outline: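 Viability counter screen, PGC/ERR cells: 17.5 h compound exposure at 37 C, CellTiter-Fluor fluorescence endpoint.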

[8] = biological target: Thyrotropin receptor (Homo sapiens) (UniProt P16473); assay: qHTS assay to identify small molecule agonists of the thyroid stimulating hormone receptor (TSHR) signaling pathway (AID 1224843; calls by dose curve; further: nearly all actives have a fitted effect of over 45% in size)
Chain of Thyrotropin receptor (Homo sapiens) (P16473 whole entry, looked up): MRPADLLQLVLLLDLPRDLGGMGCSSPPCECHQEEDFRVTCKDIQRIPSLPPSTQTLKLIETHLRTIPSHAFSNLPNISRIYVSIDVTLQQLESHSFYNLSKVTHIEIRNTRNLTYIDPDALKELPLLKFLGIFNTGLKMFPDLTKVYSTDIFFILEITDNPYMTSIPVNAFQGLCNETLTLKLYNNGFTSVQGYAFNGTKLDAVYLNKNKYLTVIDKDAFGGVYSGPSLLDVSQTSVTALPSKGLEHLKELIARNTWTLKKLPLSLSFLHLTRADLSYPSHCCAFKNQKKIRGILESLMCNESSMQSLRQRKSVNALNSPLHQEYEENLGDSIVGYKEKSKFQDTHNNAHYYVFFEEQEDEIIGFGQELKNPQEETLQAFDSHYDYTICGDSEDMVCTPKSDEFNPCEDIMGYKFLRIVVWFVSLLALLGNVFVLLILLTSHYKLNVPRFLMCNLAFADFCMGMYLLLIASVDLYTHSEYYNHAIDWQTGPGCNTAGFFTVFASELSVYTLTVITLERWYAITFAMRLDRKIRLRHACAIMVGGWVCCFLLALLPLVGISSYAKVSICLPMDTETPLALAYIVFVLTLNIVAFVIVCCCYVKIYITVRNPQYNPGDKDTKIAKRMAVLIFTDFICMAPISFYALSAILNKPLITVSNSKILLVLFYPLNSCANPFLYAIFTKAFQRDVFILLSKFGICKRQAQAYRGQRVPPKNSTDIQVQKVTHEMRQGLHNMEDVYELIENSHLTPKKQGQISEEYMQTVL
Outline: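 A cell-based cAMP HTRF format was run in TSHR-transfected HEK293 cells, 800 per well. Treatment: 30 min, room temperature. Detection: 1 h with labelled cAMP and anti-cAMP cryptate. Concentration-response over 15 points, three replicates.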

[9] = qHTS assay to identify small molecule agonists of the hypoxia (HIF-1) signaling pathway - cell viability counter screen (AID 1224844; calls by dose curve; further: nearly all actives have a fitted effect of over 50% in size)
Outline: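 Same wells as the HIF-1 reporter screen; ME-180 cells carrying HRE-bla, 17 hr treatment at 37C; CellTiter-Glo luminescence read after 30 min at room temperature.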

[10] = qHTS assay to identify small molecule agonists of H2AX (AID 1224845; active means well fitted activation curve with a large enough effect in the signal ratio in the repeat runs, not every such curve was filed as active; the % refers to the signal ratio)
Outline: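 Phospho-H2AX Ser139 measured by HTRF (ex 320 nm; em 665 and 620 nm) after 24 hr antibody incubation. Compounds, 15 concentrations, 0.76% DMSO, were applied to CHO-K1 cells for 3hr at 37C before lysis.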

[11] = qHTS RealTime-Glo MT Cell Viability Assay in HepG2 cells - 24 hour (AID 1224867); further: nearly all actives have a fitted effect of over 50% in size
Outline: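 Cell number in HepG2 cultures estimated from NanoLuc luminescence generated by metabolic reduction of a prosubstrate by living cells. The homogeneous, nonlytic format allowed repeated reads at 0, 8, 16, 24, 32 and 40 h of compound exposure.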

[12] = qHTS RealTime-Glo MT Cell Viability Assay in HEK293 cells - 32 hour (AID 1224868); further: top concentration of the series differs between compounds; nearly all actives have a fitted effect of over 50% in size
Outline: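 Homogeneous bioluminescent viability format in HEK293 cells (600 cells/well). Following 5 h at 37 C/5% CO2, 23 nL compound was pintooled; the signal was measured repeatedly during 40 h incubation.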

[13] = A CellTox Green Cytotoxicity Assay to monitor cytotoxicity in HEK293 cells - 0 hour (AID 1224869); further: nearly all actives have a fitted effect of over 50% in size
Outline: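 Homogeneous no-lysis format: HEK293 cell suspension mixed with CellTox Green reagent, seeded, incubated 5 h at 37 C/5% CO2, then dosed by pintool with compound in DMSO.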

[14] = qHTS RealTime-Glo MT Cell Viability Assay in HepG2 cells - 40 hour (AID 1224870); further: nearly all actives have a fitted effect of over 50% in size
Outline: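 Real-time viability: cells seeded at 600 per well together with NanoLuc and cell-permeant prosubstrate, compounds added after 5 h incubation. Luminescence tracked at 0, 8, 16, 24, 32 and 40 h of exposure.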

[15] = qHTS assay to identify small molecule antagonists of the estrogen related receptor signaling pathway with the pleiotropic PPARgamma coactivator (PGC) from Tox21 10K library (AID 1224841; call rule not given here)
Outline: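 In the PGC/ERR line, DMSO solutions of test chemicals are pin-delivered to 2,000 cells/well six hours after dispensing. Following eighteen hours' incubation, One-Glo reagent is added and luminescence recorded.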

[16] = qHTS assay to identify small molecule agonists of the estrogen related receptor signaling pathway with the pleiotropic PPARgamma coactivator (PGC) from Tox21 10K library (AID 1224842); further: nearly all actives have a fitted effect of over 15% in size
Outline: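 Luminescence from One-Glo (30 min, room temperature) measured after PGC/ERR cells had 18 h at 37 C with pinned compound (23 nL in DMSO). Cells had been seeded at 2,000 per well and pre-incubated 6 h.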

[17] = qHTS assay to identify small molecule agonists of the hypoxia (HIF-1) signaling pathway (AID 1224846; active means well fitted activation curve with a large enough effect in the signal ratio in the repeat runs, not every such curve was filed as active; the % refers to the signal ratio)
Outline: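 In ME-180 cells bearing an HRE-bla construct, 17 h treatment with DMSO-dissolved compounds at 37C was followed by CCF4-AM loading to quantify reporter induction.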

[18] = qHTS assay to identify small molecule agonists of H2AX - cell viability counter screen (AID 1224847; calls by dose curve; further: top concentration of the series differs between compounds; nearly all actives have a fitted effect of over 30% in size)
Outline: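 Viability of CHO-K1 (wild type) cells after 3 hr compound exposure was measured by CellTiter-Glo luminescence.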

[19] = qHTS assay to identify small molecule antagonists of the estrogen related receptor (ERR) signaling pathway from Tox21 library (AID 1224848); further: nearly all actives have a fitted effect of over 50% in size
Outline: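 ERR cell line, 2,000 cells/well. 6 h settle, then compound (DMSO) added; 18 h at 37 C; ONE-Glo luminescence after 30 min RT.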

[20] = qHTS assay to identify small molecule agonists of the estrogen related receptor (ERR) signaling pathway from Tox21 library (AID 1224849; calls by dose curve; further: nearly all actives have a fitted effect of over 15% in size); conditions: ERR reporter cell line, ONE-Glo luciferase, 18 h; at 92.4 µM (top of the series) unless noted
Outline: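 Reporter cells (ERR, NTP source) treated with Tox21 10K compounds 18 h, 37 C. Readout: ONE-Glo luminescence, 30 min RT.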
On the % scale 0 is the no-effect control and ±100 the full control effect.

COc1cccc(OC)c1
inactive: Potency [1] | Potency [2] | outcome [3] | outcome [4] | Potency [5] | Potency [6] | outcome [7] | outcome [8] | Potency [9] | outcome [10] | outcome [11] | Potency [12] | Potency [13] | Potency [14]

O=C(O)c1cccc(C(=O)O)n1
inactive: Potency [1] | Potency [2] | outcome [3] | outcome [4] | Potency [5] | Potency [6] | outcome [7] | Potency [15] | Potency [16] | outcome [8] | Potency [9] | outcome [10] | outcome [17] | Potency [18] | Potency [19] | activity change, positive = activation [20] 2.2% | Potency [12] | Potency [13] | Potency [14]

CC(C)=CC(=O)O
inactive: Potency [1] | Potency [2] | outcome [3] | outcome [4] | Potency [5] | Potency [6] | outcome [7] | outcome [8] | Potency [9] | outcome [10] | outcome [17] | Potency [18] | outcome [11] | Potency [12] | Potency [13]

CCCCC1CCCCC(=O)O1 (stereo not given)
inactive: Potency [1] | Potency [2] | outcome [3] | outcome [4] | Potency [5] | Potency [6] | outcome [7] | Potency [15] | Potency [16] | outcome [8] | Potency [9] | outcome [10] | Potency [18] | Potency [19] | activity change, positive = activation [20] 0.974% | outcome [11] | Potency [12] | Potency [13] | Potency [14]

CC/C=C\C#N
inactive: Potency [1] | Potency [2] | outcome [3] | outcome [4] | Potency [5] | Potency [6] | outcome [7] | outcome [8] | Potency [9] | outcome [10] | Potency [18] | outcome [11] | Potency [12] | Potency [13] | Potency [14]

COc1cc(O)cc(O)c1
inactive: Potency [1] | Potency [2] | outcome [3] | outcome [4] | Potency [5] | Potency [6] | outcome [7] | outcome [8] | Potency [9] | outcome [10] | outcome [17] | Potency [18] | outcome [11] | Potency [12] | Potency [13]

CCC(=O)/C=C/c1ccc(OC)cc1
inactive: Potency [1] | outcome [3] | outcome [4] | Potency [5] | outcome [7] | Potency [15] | Potency [16] | outcome [8] | Potency [9] | outcome [17] | Potency [18] | Potency [19] | activity change, positive = activation [20] -2.91% | outcome [11] | Potency [12] | Potency [13]
active: Potency [2] 35.6 µM | Potency [6] 54.5 µM

NS(=O)(=O)c1cc2c(cc1C(F)(F)F)NC(Cc1ccccc1)NS2(=O)=O (stereo not given)
inactive: Potency [1] | Potency [2] | outcome [3] | outcome [4] | Potency [5] | Potency [6] | outcome [7] | outcome [8] | Potency [9] | outcome [10] | Potency [18] | outcome [11] | Potency [12] | Potency [13] | Potency [14]

CCCCCCOC(=O)CC(CC(=O)OCCCCCC)(OC(=O)CCC)C(=O)OCCCCCC
inactive: Potency [1] | Potency [2] | outcome [3] | outcome [4] | Potency [5] | Potency [6] | outcome [7] | Potency [15] | Potency [16] | outcome [8] | Potency [9] | outcome [10] | outcome [17] | Potency [18] | Potency [19] | activity change, positive = activation [20] -12.6% | outcome [11] | Potency [12] | Potency [13] | Potency [14]

CCCCCOC(=O)Nc1nc(=O)n([C@@H]2O[C@H](C)[C@@H](O)[C@H]2O)cc1F
inactive: Potency [1] | Potency [2] | outcome [3] | outcome [4] | Potency [5] | Potency [6] | outcome [7] | outcome [8] | Potency [9] | outcome [10] | outcome [17] | Potency [18] | outcome [11] | Potency [13] | Potency [14]

OC[C@H]1O[C@@H]2O[C@H]3[C@H](O)[C@@H](O)[C@@H](O[C@H]4[C@H](O)[C@@H](O)[C@@H](O[C@H]5[C@H](O)[C@@H](O)[C@@H](O[C@H]6[C@H](O)[C@@H](O)[C@@H](O[C@H]7[C@H](O)[C@@H](O)[C@@H](O[C@H]8[C@H](O)[C@@H](O)[C@@H](O[C@H]9[C@H](O)[C@@H](O)[C@@H](O[C@H]1[C@H](O)[C@H]2O)O[C@@H]9CO)O[C@@H]8CO)O[C@@H]7CO)O[C@@H]6CO)O[C@@H]5CO)O[C@@H]4CO)O[C@@H]3CO
inactive: Potency [1] | Potency [2] | outcome [3] | outcome [4] | Potency [5] | Potency [6] | outcome [7] | Potency [15] | Potency [16] | outcome [8] | Potency [9] | outcome [10] | outcome [17] | Potency [18] | Potency [19] | activity change, positive = activation [20] 0.681% [at 42.5 µM] | outcome [11] | Potency [12] | Potency [13]

C=C(C)C(=O)OCCC(C)OC(=O)C(=C)C (stereo not given)
inactive: Potency [1] | Potency [2] | outcome [3] | outcome [4] | Potency [5] | Potency [6] | outcome [7] | Potency [15] | Potency [16] | outcome [8] | Potency [9] | Potency [18] | Potency [19] | activity change, positive = activation [20] 3.72% | Potency [12] | Potency [13]

CCCCc1ccc2cccc(S(=O)(=O)O)c2c1
inactive: Potency [1] | Potency [2] | outcome [3] | outcome [4] | Potency [5] | Potency [6] | outcome [7] | Potency [15] | Potency [16] | outcome [8] | Potency [9] | outcome [10] | outcome [17] | Potency [18] | Potency [19] | activity change, positive = activation [20] -0.296% | outcome [11] | Potency [12] | Potency [13] | Potency [14]

CN(C)C(=O)Nc1ccccc1
inactive: Potency [1] | Potency [2] | outcome [3] | outcome [4] | Potency [5] | Potency [6] | outcome [7] | Potency [15] | Potency [16] | outcome [8] | Potency [9] | outcome [10] | outcome [17] | Potency [18] | Potency [19] | activity change, positive = activation [20] 3.55% | outcome [11] | Potency [12] | Potency [13] | Potency [14]

CCCCc1ccc(N)cc1
inactive: Potency [1] | Potency [2] | outcome [3] | outcome [4] | Potency [5] | Potency [6] | outcome [7] | outcome [8] | Potency [9] | outcome [10] | outcome [17] | Potency [18] | outcome [11] | Potency [13] | Potency [14]
